In PMC4552634, “A New Set of Chemical Starting Points with Plasmodium falciparum Transmission-Blocking Potential for Antimalarial Drug Discovery” (PLoS ONE, 2015):
About 3,200 (25%) of roughly 13,000 compounds showed an effect of 50% or more. The list shows a part of the results.

Each molecule was assayed on P. falciparum stage V gametocytes. Details: 48 h, 5 µM; inhibitor.
Design: BacTiter-Glo ATP luminescence viability of purified stage V gametocytes in 384-well plates, per cent inhibition versus DMSO

SMILES	% Inhibition
CCCCCN1CCCC(CNS(=O)(=O)c2ccc(C(=O)Nc3ccc(C(F)(F)F)cc3)cc2)C1 (stereo not drawn) [TCMDC-133679]	-5.047%
Cc1c(CNCCCNc2nc3ccncc3[nH]2)sc(Br)c1Br [TCMDC-140512]	32.17%
O=C(Nc1ccc(Cl)cc1)Nc1cccc(-c2ccc(-c3nc4ccccc4[nH]3)cc2)c1 [TCMDC-133182]	-15.2%
CCCNc1ccc(-c2cc(C(N)=O)c3[nH]cc(C4CCN(S(=O)(=O)CC)CC4)c3c2)cn1 [TCMDC-136721]	8.74%
Cc1cc(C)cc(N2C(N)=NC(N)=NC2(C)C)c1 [TCMDC-137927]	10.77%
CCNc1cc(C(=O)N[C@@H](Cc2ccccc2)[C@H](O)CNC(C)(C)CC(C)(C)C)c(F)c(N2CCCCS2(=O)=O)c1 [TCMDC-135166]	-2.474%
CC(=O)Nc1cccc(CNc2cc(C)nc(Nc3ccc(C)cc3)n2)c1 [TCMDC-133461]	27.64%
CCCN1CCN(CCNc2c3ccccc3nc3ccccc23)CC1 [TCMDC-137549]	102.5%
Cc1ccc2nc(Nc3ccc(Nc4nc5ccc(C)cc5[nH]4)c(C)c3)[nH]c2c1 [TCMDC-131952]	-70.19%
CS(=O)(=O)c1ccc(CNCc2ccc(-c3cccc(-c4nc5ccccc5[nH]4)c3)cc2)cc1.O=C(O)C(F)(F)F [TCMDC-132557]	-11.29%
O=C(C=Cc1ccc(Cl)c(Cl)c1)NCCCCCN1CCC(CCNS(=O)(=O)c2ccc(F)cc2)CC1 [TCMDC-139585]	78.1%
CCN1CCC(N(Cc2ccc(-c3ccc(C(F)(F)F)cc3)cc2)C(=O)CCCCn2c(CCc3cccc(F)c3F)nc(=O)c3ccccc32)CC1 [TCMDC-141321]	85.03%
COc1ccc(N(c2nc(-c3cc(Cl)ccc3Cl)cs2)C2CCNCC2)cc1 [TCMDC-136654]	103.4%
Cc1cccc(C(=O)NC(NC(=S)Nc2cc(Cl)ccc2Cl)C(Cl)(Cl)Cl)c1 (stereo not drawn) [TCMDC-124254]	-20.87%
O=C(c1cccs1)N(Cc1cccc(-c2ccc(CNCCc3ccccc3)cc2)c1)C1CCN(Cc2ccccc2)CC1 [TCMDC-140566]	66.5%
CNC(=O)NC1CCN(Cc2c(-c3cccs3)nc3ccccc3c2C(=O)N[C@@H](C)C2CCCCC2)CC1 [TCMDC-141689]	58%
Cc1ccc2c(NN=Cc3cccc(F)c3)cc(C)nc2c1 [TCMDC-142067]	59.3%
O=c1cc(NC[C@H]2CCC[C@@H]2NC2CCCc3c2[nH]c2ccccc32)[nH]c2ccccc12 (stereo partly drawn) [TCMDC-139785]	10.53%
CC(C)NCc1ccc(-c2ccc(-c3nc4ccc(C(F)(F)F)cc4[nH]3)cc2)cc1 [TCMDC-132741]	-41.38%
COc1ccc(OC)c(CC2c3ccc(Br)c(O)c3CCN2C)c1 (stereo not drawn) [TCMDC-137439]	12.74%
Cc1cccc(C)c1C1CCN(C2CCC(NC(=O)/C=C/c3ccccc3)CC2)CC1 (stereo not drawn) [TCMDC-132879]	-22.62%

SMILES	% Inhibition
Cc1ccc2nc(C)cc(N/N=C/c3ccc([N+](=O)[O-])o3)c2c1 [TCMDC-142035]	56.06%
CCNc1cc(C(=O)N[C@@H](Cc2ccccc2)[C@H](O)CNCCC(C)(C)C)c(F)c(N2CCCCS2(=O)=O)c1 [TCMDC-135165]	62.14%
CCC(C)NC(=O)CN1CN(c2ccccc2)C2(CCN(C(=O)c3ccc(-c4ccccc4)cc3)CC2)C1=O (stereo not drawn) [TCMDC-125175]	-41.83%
COC(=O)c1cc2cccc(NC[C@@H](C)NC[C@H](O)c3cccc(Cl)c3)c2[nH]1 [TCMDC-137770]	45%
Cn1c2ccccc2c2c3ccccc3c(CNC(CO)(CO)CO)cc21 [TCMDC-137747]	1.595%
O=C(Nc1ccc(S(=O)(=O)NCCCN2CCOCC2)cc1)c1cc(-c2ccccc2)n[nH]1 [TCMDC-125046]	-31.32%
CCCN1CCc2c(sc3nc(SCC(=O)Nc4ccc(C)cc4)n(-c4ccc(C)cc4)c(=O)c23)C1 [TCMDC-125451]	5.583%
Cc1ccc(NC(=O)c2ccc(NCCCN3CC(C)CC(C)C3)c([N+](=O)[O-])c2)cc1F (stereo not drawn) [TCMDC-125684]	-7.765%
CCOC(=O)C1=C(C)NC(Cn2ccnc2)=C(C(=O)OCC)C1c1ccc(C(C)(C)C)cc1 (stereo not drawn) [TCMDC-138170]	12.53%
COc1ccccc1C1CCN(C2CCC(NC(=O)/C=C/c3ccc(C(F)(F)F)cc3)CC2)CC1 (stereo not drawn) [TCMDC-133487]	28.53%
NC(CC1CC(=O)N1CC(=O)O)C(=O)O (stereo not drawn) [TCMDC-139050]	9.979%
COc1ccc2nccc([C@@H](O)CN3CCC(NCCOc4ccccc4C#N)CC3)c2c1 [TCMDC-140712]	9.495%
CN1CCC(NCc2ccc(-c3cccc(S(=O)(=O)NCC4CCCO4)c3)cc2)CC1 (stereo not drawn) [TCMDC-132242]	58.26%
CCN(CC)CCCOc1ccc(Nc2nccc(-c3c(-c4cccc(NC(=O)c5c(F)cccc5F)c4)nn4ccccc34)n2)cc1F [TCMDC-135920]	94.91%
O=C(/C=C/c1cc(C(F)(F)F)ccc1F)N1CCC(CN2CCC(c3c[nH]c4ccccc34)CC2)CC1 [TCMDC-139857]	-24.43%
CC(CN(C)C)C(=O)Nc1ccc(-c2ccc(-c3nc4ccc(F)cc4[nH]3)cc2)cc1 (stereo not drawn) [TCMDC-136778]	6.212%
CNC(=O)/C=C/c1cc(NC(=O)Nc2ccnc3c(Br)cccc23)ccc1OC [TCMDC-140331]	7.673%
CS(=O)(=O)CCNCc1cccc(-c2cc3c(Nc4ccc(OCc5ccccc5)cc4)ncnc3cn2)c1 [TCMDC-138240]	8.889%
Nc1ncnc2occ(-c3ccc(NC(=O)Nc4cc(C(F)(F)F)ccc4F)cc3)c12 [TCMDC-141371]	14.45%
CCOC(=O)c1ccc(NC(=O)Nc2ccc(-c3ccc(-c4nc5ccc(C(F)(F)F)cc5[nH]4)cc3)cc2)cc1 [TCMDC-133260]	23.97%
CN(c1ccc(NC(=O)c2ccc(F)cc2)cc1)C1CCN(Cc2cccc(F)c2)C1 (stereo not drawn) [TCMDC-135003]	-17.16%
